# Experimental data as given in PMC5540273 (PLoS ONE, 2017).
# Experiments:
# Settings in all cases: concentration: 1 μM,replicates: in singlicate; n = 1
# PIP5K1A = test system: PIP5K1A
# PIP5K1C = test system: PIP5K1C
# PIP5K2B = test system: PIP5K2B
# PIP5K2C = test system: T1, PIP5K2C
# T1 construct: gene PIP4K2C
# PKAC-alpha = test system: T2, PKAC-alpha
# T2 construct: gene PRKACA
# PKAC-beta = test system: T3, PKAC-beta
# T3 construct: gene PRKACB
# PKMYT1 = test system: PKMYT1
# PKN1 = test system: PKN1
# PKN2 = test system: PKN2
# PLK1 = test system: PLK1
# PLK2 = test system: PLK2
# PLK3 = test system: PLK3
# PLK4 = test system: PLK4
# PRKCD = test system: PRKCD
# PRKCE = test system: PRKCE
# PRKCH = test system: PRKCH
# PRKCI = test system: PRKCI
# PRKCQ = test system: PRKCQ
# PRKD1 = test system: PRKD1
# PRKD2 = test system: PRKD2
# 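Further: KINOMEscan kinase panel screen.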
SMILES,%Inh (PIP5K1A) [%],%Inh (PIP5K1C) [%],%Inh (PIP5K2B) [%],%Inh (PIP5K2C) [%],%Inh (PKAC-alpha) [%],%Inh (PKAC-beta) [%],%Inh (PKMYT1) [%],%Inh (PKN1) [%],%Inh (PKN2) [%],%Inh (PLK1) [%],%Inh (PLK2) [%],%Inh (PLK3) [%],%Inh (PLK4) [%],%Inh (PRKCD) [%],%Inh (PRKCE) [%],%Inh (PRKCH) [%],%Inh (PRKCI) [%],%Inh (PRKCQ) [%],%Inh (PRKD1) [%],%Inh (PRKD2) [%]
CCOC(=O)N1CCC(n2cnc(-c3ccc(F)cc3)c2-c2ccnc(N)n2)CC1 [SB-219952],0,32,2,94.4,9,36,32,0,8,23,2,0,25,0,4,0,8,1,32,5
Cn1ccc2ncnc(Oc3ccc(NC(=O)Nc4cncc(C(F)(F)F)c4)c(Cl)c3)c21,29,20,6,0,0,0,6,0,0,0,0,0,0,2,0,20,0,23,0,0
Cl.c1ccc(Oc2ccc(Nc3ccnc4cc(-c5ccc(CN6CCNCC6)o5)ccc34)cc2)nc1 [GW567142],0,34,0,23,0,0,0,10,0,22,0,0,16,0,0,0,20,0,24,3
Cn1ccc2ncnc(Oc3ccc(NC(=O)Nc4cnn(C(C)(C)C)c4)c(Cl)c3)c21,17,3,100,0,0,3,0,0,3,0,1,11,31,27,0,0,10,21,0,13
Cn1ccc2ncnc(Oc3ccc(NC(=O)Nc4cccc(C(F)(F)F)c4)c(F)c3)c21,0,17,0,0,0,34,2,0,16,0,12,33,31,0,0,0,39,0,0,3
CC(C)c1nc(-c2cccc(NS(=O)(=O)c3ccccc3)c2)c(-c2ccnc(Nc3ccc4c(c3)CN(C)CC4)n2)s1 [GSK1649598],0,0,20,65,0,0,0,43,0,0,0,0,99.8,0,0,0,45,11,93.9,99.9
CSc1nccc(-c2c(-c3ccc(F)cc3)ncn2CCCN2CCOCC2)n1.Cl [SB-217146],0,0,0,0,14,19,0,0,0,33,28,44,5,8,38,0,14,0,0,1
CS(=O)c1ccc(-c2coc3ccc(-c4n[nH]c(=O)o4)cc23)cc1 (stereo not shown),0,68,20,79,0,23,8,8,12,6,4,6,34,24,7,0,8,2,0,4
CN1CCN(CCCNc2nccc(-c3c(-c4ccc(F)cc4)nn4cc(C(N)=O)ccc34)n2)CC1 [GW622475],0,50,12,29,6,1,9,13,0,0,0,0,10,29,14,22,41,42,65,67
CCN1CCN(CCCC(=O)Nc2n[nH]c3nc(-c4ccc(O)cc4)c(Br)cc23)CC1 [SB-731579],12,30,0,24,0,0,0,0,6,0,0,0,0,64,70,19,2,0,1,0
O=C(Nc1cccc(Oc2ccc3nccn3n2)c1)Nc1cccc(C(F)(F)F)c1,6,37,14,35,66,63,0,0,31,38,0,0,0,10,0,0,11,9,2,24
OCCn1cc(-c2cnc3nnn(Cc4ccc5ncccc5c4)c3n2)cn1,1,3,0,0,0,0,0,0,0,0,0,50,4,0,49,0,0,0,5,0
Cc1ccn2nc(-c3ccc(F)cc3)c(-c3ccncc3)c2c1.Cl [GW457859],54,81,15,26,29,13,0,0,0,0,0,0,2,0,14,8,18,8,17,20
O=c1[nH]cc(-c2ccc(O)cc2)c2sc(-c3ccncc3)cc12 [GSK1033723],0,65,19,27,0,0,8,0,0,13,0,0,0,0,21,0,33,19,0,0
COc1cc(Nc2nccc(N3CCC(NC(=O)c4cccc(C#N)c4)C3)n2)cc(OC)c1OC (stereo not shown) [GSK1379751],0,47,0,94.5,0,0,0,0,0,0,0,0,36,0,7,0,0,0,0,0
CS(=O)(=O)Nc1ccc(-c2ccnc3[nH]ccc23)cc1 [GSK993273],57,29,55,89,84,85,0,21,18,0,0,0,21,42,64,49,26,57,0,0
O=C(Nc1n[nH]c2cc(-c3ccco3)ccc12)C1CC1 [SB-737447],45,12,27,0,0,0,0,0,12,0,6,8,20,4,0,8,29,5,0,0
Cc1cccc2c(-c3ccncc3)c(-c3ccc(F)cc3)nn12.Cl [GW461487],13,35,10,0,0,0,9,0,0,0,0,0,0,3,10,0,23,0,2,36
CN(c1ccc2c(c1)nc(NCc1ccc(F)cc1)n2C)c1ccnc(Nc2ccc(CS(C)(=O)=O)cc2)n1.Cl [GW813244],12,0,26,52,24,14,4,18,4,0,3,21,73,11,100,0,18,0,0,24
CC(=O)c1c(-c2ccncc2)[nH]c(-c2ccncc2)c1C [GW493036],50,91.1,19,16,0,47,0,16,0,18,0,0,0,0,25,13,0,0,2,15
NC(=O)c1ccc(-c2cc3ncnc(SCC(=O)O)c3s2)cc1,0,93,6,72,0,0,0,0,4,0,0,6,56,0,0,0,0,0,0,0

SMILES,%Inh (PIP5K1A) [%],%Inh (PIP5K1C) [%],%Inh (PIP5K2B) [%],%Inh (PIP5K2C) [%],%Inh (PKAC-alpha) [%],%Inh (PKAC-beta) [%],%Inh (PKMYT1) [%],%Inh (PKN1) [%],%Inh (PKN2) [%],%Inh (PLK1) [%],%Inh (PLK2) [%],%Inh (PLK3) [%],%Inh (PLK4) [%],%Inh (PRKCD) [%],%Inh (PRKCE) [%],%Inh (PRKCH) [%],%Inh (PRKCI) [%],%Inh (PRKCQ) [%],%Inh (PRKD1) [%],%Inh (PRKD2) [%]
COc1cc2nccc(Nc3ccc(Oc4ccccc4)cc3)c2cc1OC.Cl [GI261656],10,56,46,31,0,0,0,0,0,0,0,0,15,0,0,1,0,0,0,0
COc1ccc(Nc2nccc(N3CCC(NC(=O)c4cccc(C#N)c4)C3)n2)cc1 (stereo not shown) [GSK1379730],4,35,0,23,12,9,0,37,0,0,0,0,0,8,0,36,54,0,0,0
CN(c1cccc(CNc2nc(Nc3ccc4c(c3)CC(=O)N4)ncc2C(F)(F)F)c1)S(C)(=O)=O,45,45,90.9,46,0,0,5,77,19,0,70,69,89,27,16,0,22,38,27,39
CNC(=O)c1ccccc1Nc1nc(Nc2cccc(CS(C)(=O)=O)c2)ncc1C.O=CO [GSK1520489],55,52,84,79,11,28,84,56,2,97.9,68,17,100,13,77,0,17,42,0,6
O=C(Nc1ccc(Oc2ccc3nc(NC(=O)C4CC4)cn3n2)c(F)c1)c1cccn(-c2ccccc2)c1=O,1,22,22,76,0,56,0,0,48,0,0,0,0,0,0,0,28,0,0,9
Cc1cccc(-c2nc(Nc3ccncc3)c3sccc3n2)n1 [GW869641],4,61,3,45,25,38,3,1,12,33,20,13,23,20,40,21,32,0,99.3,–
Cc1ccc2c(-c3ccnc(Nc4ccc(C(F)(F)F)cc4)n3)cnn2n1 [GW819776],15,0,0,82,14,20,0,0,0,25,15,33,9,5,0,0,22,0,0,0
c1ccc(Oc2ccc(Nc3ccnc4ccc(-c5ccccn5)cc34)cc2)cc1 [GW407034],6,23,25,28,0,8,11,28,0,0,0,0,15,0,3,0,0,27,0,5
COC(=O)Nc1nc2cc(Oc3ccc(NC(=O)Nc4cc(C(F)(F)F)ccc4Cl)cc3)ccc2[nH]1.Cl [GW697465],56,63,15,53,0,0,0,0,0,0,0,0,0,0,11,7,0,6,0,1
O=C(NCC1CC1)c1ccc(-c2cc(C(=O)NC3CC3)ccc2F)cc1 [GW810445],54,0,0,22,7,0,0,0,0,6,0,0,0,0,27,0,0,0,0,0
CC(=O)Nc1nc2cnc(Nc3cc(NC(=O)c4cccc(CC(C)(C)C#N)c4)ccc3C)nc2s1,0,4,33,53,13,0,20,21,0,7,0,3,18,13,0,14,5,11,0,0
Cc1ccc(Nc2ccnc(Nc3ccc4c(c3)CS(=O)(=O)C4)n2)cc1O.Cl [GW579362],29,39,80,90,7,0,0,11,0,0,0,4,99.7,0,19,0,32,46,29,55
CCCC(=O)Nc1n[nH]c2ncccc12 [SB-601436],24,0,39,0,0,10,0,0,9,0,7,7,0,0,19,0,0,0,0,0
CN(c1ccccc1CNc1nc(Nc2ccc3c(c2)CC(=O)N3)ncc1C(F)(F)F)S(C)(=O)=O,32,0,19,9,77,63,0,85,66,0,80,49,61,73,58,0,0,80,51,31
O=C(Nc1cccc(C(F)(F)F)c1)c1cccc(Oc2ccc3nccn3n2)c1,0,17,14,10,17,7,9,81,0,50,11,0,0,22,1,0,13,51,0,0
FC(F)(F)c1cc(Br)cc(Nc2nccc(-c3cnn4ncccc34)n2)c1 [GW810578],0,3,0,94.2,17,0,1,12,27,9,24,13,26,16,4,7,0,1,4,0
C[C@@H]1CCN(C(=O)N2CCCC2)C[C@@H]1N(C)c1ncnc2[nH]ccc12,8,0,0,0,0,0,0,86,48,0,20,21,44,17,17,13,30,0,0,54
CCn1c(-c2nonc2N)nc2cncc(Br)c21 [SB-738004],54,53,28,38,11,0,6,0,4,18,8,14,76,21,92.8,58,36,6,0,11
C[C@@H](Oc1cc(-n2cnc3ccc(-c4ccncc4)cc32)sc1C(N)=O)c1ccccc1Cl [GSK483724],0,85,13,81,13,5,0,17,10,–,99.3,–,0,8,29,33,40,33,0,0
CC(=O)Nc1ccc(-c2cc3ncnc(SCC(=O)O)c3s2)cc1,0,70,0,46,0,0,25,12,5,0,15,7,47,22,10,1,0,18,22,0
